A selection: hits, their analogues and other compounds. The true share with any hit is near 2.4%.
M1 ag parental: M1 agonist counterscreen hit in parental CHO-K1 cells. 360,000 compounds, 0.48% hits. AID 602248. activation, % at 3 µM. Fluo-8 calcium fluorescence; scaled to maximal ATP response, vehicle zero; in the data active means activation above about 15%;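 further: untransfected CHO-K1 host cells lacking M1 receptor as counterscreen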
M1 PAM parental: nonselective activator or artifact in parental CHO-K1 calcium assay. ATP EC20, Fluo-8 calcium fluorescence; 0% at ATP EC20, 100% at ATP max. activation, % at 3 µM. 360,000 compounds, 0.02% hits. AID 602247;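 active means activation above the run cutoff, the mean activation of all test compounds plus 3 SD, cut at about 40% in these data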;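 further: peak over basal fluorescence ratio in a 140 s read after ATP addition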
M1 PAM: potentiates human M1 receptor response to acetylcholine | CHO-K1 hM1, Fluo-8 calcium fluorescence, ACh EC20; 0% = ACh EC20, 100% = maximal ACh | 360,000 compounds, 0.088% hits | activation, % at 3 µM | AID 588819; in the data active means activation above about 19%, passing the limit was not always enough
Target sequence (P11229 whole entry, looked up): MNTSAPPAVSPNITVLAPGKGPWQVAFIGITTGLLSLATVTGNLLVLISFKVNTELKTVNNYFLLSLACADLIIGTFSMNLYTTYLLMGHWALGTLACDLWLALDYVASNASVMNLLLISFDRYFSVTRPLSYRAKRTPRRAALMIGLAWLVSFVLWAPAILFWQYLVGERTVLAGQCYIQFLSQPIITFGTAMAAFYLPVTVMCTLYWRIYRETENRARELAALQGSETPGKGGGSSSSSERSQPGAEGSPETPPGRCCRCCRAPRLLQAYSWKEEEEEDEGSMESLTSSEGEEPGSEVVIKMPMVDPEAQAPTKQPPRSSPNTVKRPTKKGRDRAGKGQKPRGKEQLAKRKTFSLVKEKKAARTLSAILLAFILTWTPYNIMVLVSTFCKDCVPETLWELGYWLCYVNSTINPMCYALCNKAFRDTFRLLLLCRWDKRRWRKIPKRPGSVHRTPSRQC
CHO-K1 Ca antag: counter-screen for M1 antagonists: effect in parental CHO-K1 cells. ATP-induced calcium, Fluo-8 fluorescence. inhibition, % at 3 µM. 360,000 compounds, 0.6% hits;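 active means inhibition above a per-plate cutoff, the plate's mean sample inhibition plus 3 SD, cut at about 24% in these data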;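 further: 0% = DMSO plus EC80 ATP and 100% = DMSO alone without ATP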
CHRM1 agonist: activates human CHRM1 receptor; activation, % at 3 µM; P11229; AID 588814; 360,000 compounds, 0.33% hits; CHO-K1 hM1, Fluo-8 calcium fluorescence, agonist mode; 0% DMSO, 100% acetylcholine EC100;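 active means activation above the run's mean compound activation plus 3 SD, cut at about 16% in these data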;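 further: peak over basal fluorescence ratio within a 140 s kinetic read after compound addition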
M1 antag: blocks human M1 muscarinic receptor; 360,000 compounds, 1.3% hits; CHO-K1 hM1, Fluo-8 calcium fluorescence, ACh EC80 antagonist; P11229; AID 588852; inhibition, % at 3 µM;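 active means percent inhibition above its own plate's cutoff, namely the mean of that plate's compound wells plus 3 SD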;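 further: peak over basal fluorescence ratio during 140 s after agonist addition; 0% = ACh EC80 plus DMSO and 100% = DMSO alone without agonist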
Numbers without * were called inactive.

SMILES	M1 ag parental	M1 PAM parental	M1 PAM	CHO-K1 Ca antag	CHRM1 agonist	M1 antag
COc1cccc(NC(=O)Nc2ccncc2)c1	1	10	5	-1	-2	-2
CC(=O)Nc1sc2c(c1C(c1ccccc1Cl)N1CCN(CCO)CC1)CCCC2 (stereo not given)	1	14	-26	2	-8	45*
Cc1cc([N+](=O)[O-])nn1Cc1ccc(C(=O)N/N=C/c2ccc(O)cc2O)cc1	1	22	3	-8	-2	-7
NCCCCCc1nnc(SCc2ccc(Cl)cc2Cl)o1	1	13	-14	16	-5	33*
O=C(Nc1ccncc1)Nc1cccc(Cl)c1	14	2	-10	3	5	18
O=C(CN1CCC(Cc2ccccc2)CC1)NC(=O)NCc1ccco1	0	14	20*	-17	-3	-32
O=[N+]([O-])c1ccc(CN2CCC(Cc3ccccc3)CC2)cc1	0	7	-26	-4	-10	39*
CC(=O)c1cccc(NC(=O)C(OC(=O)/C=C/c2ccc3c(c2)OCO3)c2ccccc2)c1 (stereo not given)	0	4	-4	-1	-4	4
CC(C)(C)c1ccc(C(=O)CCC(=O)OCC(=O)NCCc2ccc(S(N)(=O)=O)cc2)cc1	20*	-11	-19	13	2	47*
Cc1sc(NC(=O)CSc2nnc(-c3ccc(F)cc3)o2)c(C#N)c1C	0	8	7	2	-1	-8
COC(=O)c1cc(NC(=S)NCc2ccc(Cl)cc2)cc(C(=O)OC)c1	13	-5	-4	24*	15	16
CN(C)S(=O)(=O)c1ccc2c(c1)nc(CCC(=O)O)n2C	0	5	4	4	-5	-2
Cc1ccc(NC(=O)CN2C(=O)S/C(=C\c3cc(C)n(C)c3C)C2=O)cc1	4	-8	-24	-2	-4	41*
CCOC(=O)N1CCN(c2c(-c3ccc(C(C)C)cc3)c(=O)c2=O)CC1	-1	-7	5	26*	-1	6
CCc1nnc(NC(=O)C2CCCN2C(=O)Nc2ccccc2)s1 (stereo not given)	20*	14	12	-1	-6	-13
Cc1ccc(NC(=O)CSc2nn(-c3ccccc3)c(=S)s2)cc1S(=O)(=O)N(C)C	13	-5	-12	29*	-1	25*
CC(CCc1ccccc1)NC(=O)CNc1cccc([N+](=O)[O-])c1 (stereo not given)	15*	2	-5	-10	2	0
COc1ccc(O)c(CN2CCN(C/C=C/c3ccccc3)CC2)c1	3	19	-8	-22	-8	0
CCCNC(=O)c1ccccc1C(=O)NCCC	1	18	-3	-9	-1	-8
Cc1cc([N+](=O)[O-])ccc1N1C(=O)c2ccc(C(=O)Nc3ccccc3C(=O)O)cc2C1=O	1	4	-1	-6	-2	3
COc1ccc(C(=O)OCC(=O)Nc2cccc(C(C)=O)c2)c(OC)c1OC	16*	-2	7	4	10	-5
CC(C)(C)OC(=O)NCCCCCc1nnc(SCC(=O)Nc2cccc(Cl)c2)o1	10	18	-13	10	4	36*
CSc1ccc(CN2CCC(C)(Oc3ccc(CC#N)cc3)C2)cc1 (stereo not given)	3	14	-24	-15	-8	29*
O=C(CN1CCN(Cc2ccccc2Cl)CC1)N/N=C/c1ccco1	17*	10	2	1	-5	-1
CCCN(CC(=O)Nc1ccccc1C)C(=O)C1CC(=O)N(Cc2ccccc2)C1 (stereo not given)	-1	-24	-1	10	-4	7
SMILES	M1 ag parental	M1 PAM parental	M1 PAM	CHO-K1 Ca antag	CHRM1 agonist	M1 antag
CC(=O)OC(C[N+]1(C)CCCCCC1)c1ccccc1 (stereo not given)	2	18	-28	-11	-10	57*
Cc1cc(C(=O)COC(=O)C2=COCCO2)c(C)n1-c1ccc2c(c1)OCO2	3	25	-1	-14	-2	-4
COc1ccc(NC(=S)N2CCC(C(=O)c3ccc(Cl)cc3)CC2)cc1	1	18	1	-4	-1	-5
COc1ccc(CNc2ncnc3c2[nH]c2ccccc23)cc1	19*	-11	-14	21	6	37*
O=C(CNC(=O)c1ccccc1F)NCc1ccccn1	0	13	13	-17	-3	-12
C[C@@H]1CCCCO[C@H](CN(C)S(=O)(=O)c2cccs2)[C@H](C)CN([C@@H](C)CO)C(=O)c2cc(NC(=O)NC3CCCCC3)ccc2O1	0	20	-2	-11	-7	-10
Cn1c(CCC(=O)OCC(=O)Nc2ccc(Oc3ccccc3)cc2)nc(=O)c2ccccc21	1	10	-29	0	-11	37*
COC(=O)Cn1cnc2c(cnn2-c2ccc(C)cc2)c1=O	5	13	5	-12	-3	-7
CN1CCN(CCNC(=O)c2ccc3nc(-c4ccc(F)cc4)c(-c4ccc(F)cc4)nc3c2)CC1	2	20	-21	-15	-5	45*
O=C(NCCCCCCNC(=O)c1ccccc1O)c1ccccc1O	19*	-9	-23	1	-1	32*
CCOC(=O)Cn1nc(C)c(NC(=O)CCc2ccc(OC)cc2)c1C	17*	16	17	-7	-8	-13
c1ccc2c(Nc3ccc4c(c3)OCCO4)c3c(nc2c1)CCCC3	1	12	-29	-10	-10	28*
O=C(NC(=S)NNC(=O)c1cccs1)c1ccc(Br)o1	14	0	-4	-6	33*	-16
COc1ccc(S(=O)(=O)Nc2ccc(Cc3ccncc3)cc2)cc1OC	12	-10	-4	11	-7	2
O=C(NCc1cccc(Cl)c1)c1cc(COc2ccc3ncccc3c2)on1	12	-2	-10	7	-3	28
COc1cc(OC)cc(C(=O)N[C@H](C(=O)Nc2nc3ccc(S(C)(=O)=O)cc3s2)C(C)C)c1	1	9	3	1	-4	1
CC1CCC(C(C)C)C(OC(=O)Cn2c(-c3ccc(Br)cc3)[n+](C)c3ccccc32)C1 (stereo not given)	3	20	-29	7	-16	23*
O=C(Nc1ccc(Cl)cc1)C1C2CCCCC21 (stereo not given)	0	-19	0	-7	-6	-6
CCn1c(=O)c2ccccc2n(Cc2cccc(C)c2)c1=O	0	-25	12	27*	-1	-2

Bioassay records deposited in PubChem by The Scripps Research Institute Molecular Screening Center.
